HT1080-NT tox = kills 2HG-producing HT-1080-NT fibrosarcoma cells | HT-1080-NT fibrosarcoma viability, CellTiter-Glo ATP luminescence, 48 h | 1.6% of 360,000 active | Potency, µM (series often up to 46.1 µM), hits mostly cytotoxic;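 note: NT is the 2HG producing partner of a matched IDH1 knockdown line; nearly all actives have a fitted effect of over 55% in size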
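Compounds were tested in concentration-response format on HT-1080-NT cells for 48 hours at 37 degrees C. Cell viability came from CellTiter-Glo luminescence; curves were classified by r2, response magnitude and activity.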
DT40 TDP1 CPT = growth inhibition of DT40 Tdp1-/-;hTDP1 cells with camptothecin (screen for TDP1 inhibitors); Potency, µM (doses to about 46.2 µM), hits mostly inhibitors; chicken DT40 Tdp1-/-;hTDP1 cells + 20 nM CPT, ATP luminescence, 48 h; 12% of 420,000 active; AID 686979; note: nearly all actives have a fitted effect of over 55% in size
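Chicken DT40 Tdp1-/- cells complemented with human TDP1, 400 cells/well, exposed to compounds plus 20 nM camptothecin for at least 48 h at 37 C; viability read as ATP content by CellTiter-Glo luminescence.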
IL1B secr inh = blocks inflammasome-driven IL-1 beta release. 4.7% of 360,000 active. THP-1 LPS/ATP IL-1B secretion, AlphaLISA, 16 h; stronger effect = lower value. activity change, % at 57.5 µM; in the data active = activity change below about -50%; inconclusive = mostly about -30% to -49%
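Secreted IL-1B measured by AlphaLISA bead assay after 16 h compound exposure of THP-1 cells; compounds (final up to 57.5 uM) added 1 h before LPS (250 ng/mL) and ATP (1.25 mM) stimulation; lower signal means less secretion.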
ELG1 repair inh = ELG1-dependent DNA repair inhibition. HEK293T ELG1-luciferase reporter, luminescence, 16 h; DNA damage induced by 5-fluorouridine. Potency, µM (series often up to 46.1 µM), hits mostly inhibitors. 2.3% of 330,000 active. AID 504467; note: nearly all actives have a fitted effect of over 55% in size
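Step one: seed 2,000 cells per well. Step two: pin-transfer compound or DMSO alongside 5-fluorouridine. Step three: incubate 16 hr, 37 °C, 5% CO2. Step four: add ONE-Glo, wait 30 min, read luminescence.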
DT40 TDP1 no CPT = qHTS for Inhibitors of human tyrosyl-DNA phosphodiesterase 1 (TDP1): qHTS in cells in absence of CPT. AID 686978, 2013. DT40 Tdp1-/- hTDP1 cells, no CPT, ATP luminescence, 48 h. Potency, µM (titrated, usually from 46.2 µM), usual class: inhibitors. 15% of 420,000 active; note: nearly all actives have a fitted effect of over 55% in size
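Stably hTDP1-transfected Tdp1-null chicken DT40 cells were treated with library compounds minus camptothecin and grown for at least 48 hr at 37 °C, after which cellular ATP was quantified by luminescence.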
HT1080 IDH1KD tx = HT-1080 IDH1 knockdown cell toxicity (counter line); HT-1080 IDH1 knockdown viability, ATP luminescence, 48 h; Potency, µM (series often up to 46.1 µM), usual class: cytotoxic; 2% of 360,000 active; AID 686971
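Cytotoxicity counter-line: IDH1KD HT-1080, 48 h, CellTiter-Glo. Curves classed by r2, magnitude and activity.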
A number is an active result; - = inactive; ? = inconclusive; . = not tested or not shown; [ ] = dose if it differs, or a comment. Most compounds without a hit are left out; they make up all but 19% or so of the library. Unless noted, calls come from the whole dose curve; as a rule, active = well fitted curve in the direction sought with a large enough effect; inconclusive = small, poorly fitted or top-dose-only effect, or another doubt; inactive = no such curve, though single readings can be large; an effect the other way counts as inactive or inconclusive.

SMILES	HT1080-NT tox	DT40 TDP1 CPT	IL1B secr inh	ELG1 repair inh	DT40 TDP1 no CPT	HT1080 IDH1KD tx
CCOc1cc(S(=O)(=O)Nc2cc(C)cc(C)c2)ccc1Cl	?	16µM	-59	-	16µM	?
CCc1ccc2c(c1)c(=O)c(C(=O)c1ccc(C)cc1)cn2CC(=O)Nc1ccc2c(c1)OCCO2	.	-	.	.	-	.
CC(C)(C)OC(=O)N1CCC(c2c(C(=O)O)cnn2-c2ccc(F)cc2F)CC1	.	-	.	.	-	.
Cc1ccc2nc(-c3ccc(N4C(=O)CC(N5CCN(CCO)CC5)C4=O)cc3)sc2c1 (centres undefined)	-	?	?	?	14.6µM	-
Cc1cccc2cc(/C=C3\N=C(c4ccccc4)OC3=O)c(N3CCOCC3)nc12	-	?	-	-	23µM	-
CCN1C(=O)c2ccccc2S(=O)c2ccc(C(=O)N3CCN(c4cccc(Cl)c4)CC3)cc21 (centres undefined)	.	?	.	.	18µM	.
O=C(O)CCNC(=O)/C(=C/C=C/c1ccccc1)NC(=O)c1ccccc1	-	-	-	-	-	-
CCSC1=NCCN1C(=O)C(C)(C)Oc1ccc(Cl)cc1	-	-	-	-	?	-
CC(C)(C)c1ccc(-n2nc(C(N)=O)c(O)cc2=O)cc1	-	?	-	-	?	-
COC(=O)c1ccc(NC(=O)CC2C(=O)N(c3ccccc3)C(=O)N2Cc2ccco2)cc1 (centres undefined)	.	?	.	.	-	.
CCCOc1ccc(/C=C/C(=O)O)cc1OC	-	-	-	-	-	-
CCN(CC)S(=O)(=O)c1cccc(NC(=O)c2ccccc2Br)c1	-	-	-	?	?	-
COC(=O)c1cc(Cl)c(NC(=O)c2ccc(C(C)(C)C)cc2)cc1OC	?	26µM	-	?	18µM	11µM
O=C(COC(=O)c1cc(S(=O)(=O)N2CCOCC2)c(Cl)cc1Cl)NCc1ccco1	-	-	-80.0	-	-	-
Cc1ccc(C(=O)/C=C/c2ccc3c(c2)OCO3)o1	?	18µM	-50	?	21µM	?
CCCCNC(=S)N/N=C1\C(=O)c2cccc3cccc1c23	-	?	-	-	26µM	-
CCN(CC)C(=O)CSc1nc(N)c2c3c(sc2n1)CC(C)CC3 (centres undefined)	-	?	-	?	21µM	?
CCc1ccc(NC(=O)c2ccc3[nH]c(C)c(C)c3c2)cc1	.	-	.	.	-	.
O=C(CCc1c[nH]c2ccccc12)N1CCN(S(=O)(=O)c2ccc(F)cc2)CC1	-	-	-	-	?	-
COc1ccc2cc(C#N)c(N3CCN(Cc4nnnn4CCC(C)C)CC3)nc2c1	-	21µM	?	?	18µM	-
CCN1C[C@@H]2[C@@H]3C(=O)N(Cc4ccccc4)C(=O)[C@@H]3[C@](C)(C1=O)N2C(=O)c1ccc(Cl)c(Cl)c1	-	?	?	.	?	-
CC(C)C(C)/C=C/C(C)C1CCC2C3=CC=C4CC(O)CCC4(C)C3CCC21C (centres undefined)	.	-	.	.	-	.
CC1CCCC(C)N1CCCNC(=O)c1ccc2nc(N3CCCCC3)sc2c1 (centres undefined)	-	-	-	?	-	-
CCNc1ccccc(C(=O)/C=C/c2ccc3c(c2)OCO3)c1=O	-	8.2µM	-	-	16µM	-
Cc1cc(C)nc(N2CCC(C(=O)Nc3ccc4c(c3)OCO4)CC2)n1	-	8.2µM	-	?	9.2µM	-
SMILES	HT1080-NT tox	DT40 TDP1 CPT	IL1B secr inh	ELG1 repair inh	DT40 TDP1 no CPT	HT1080 IDH1KD tx
COc1ccc(CN(Cc2cc3ccc(C)cc3[nH]c2=O)Cc2nnnn2C2CCCC2)cc1	-	?	-58	?	18µM	-
O=C(OCC(=O)N1CCCC1)c1cc(=O)c2ccccc2o1	-	-	-	?	-	-
CCCC12CN3CC(C)(CN(C1)C3c1ccc(CC)cc1)C2=O (centres undefined)	.	?	.	.	4.61µM	.
Cc1ccc(NC(=O)CSc2nn(-c3ccc(Cl)cc3)c(=S)s2)cc1S(=O)(=O)N(C)C	-	9.2µM	-	15µM	?	?
O=C(c1cnn(-c2nccc(-c3ccccc3F)n2)c1C1CC1)N1CCCCC1c1cccnc1 (centres undefined)	.	-[9.04 µM]	.	.	21µM	.
COc1ccc(C(=O)COC(=O)c2sc(C)nc2C)cc1F	-	-	-	-	-	-
Cc1cccc(-c2nnc(SC(C)C(=O)N3CCOCC3)o2)c1 (centres undefined)	-	-	-	-	-	-
Cc1ccc(C)c(N2CCN(C(c3ccc(N(C)C)cc3)c3nnnn3C(C)(C)C)CC2)c1 (centres undefined)	-	?	-	-	?	-
CCn1c(=N)n(CC(O)c2ccco2)c2ccccc21 (centres undefined)	-	-	-	-	-	-
CCOC(=O)c1nn(-c2ccccc2)c(C#N)c1NC(=O)c1nn(CC)cc1Br	-	15µM	-	.	18µM	-
CC(=O)c1c(C)[nH]c(C(=O)CSc2nnc(NC3CC3)s2)c1C	-	?	-	?	15µM	-
CCn1c(=O)c2cc(C(=O)NCc3ccc(F)cc3Cl)sc2c2ccccc21	.	-	.	.	-	.
Nc1ccc(Sc2ccccc2Cl)nc1	-	-	-	.	-	-
Cc1noc(NS(=O)(=O)c2ccc(NC(=O)c3cc(F)c(F)c(F)c3F)cc2)c1C	-	-	-	-	-	-
CC(=O)N(Cc1ccc(F)cc1)c1cccc(C)c1C	-	?	-	-	21µM	-
Brc1cccc(-c2nnc(-c3ccccc3)o2)c1	-	-	-	?	-	-
Cn1cc(C(=O)NS(=O)(=O)Nc2ccc(Br)cc2)c2ccccc21	-	-	-	-	-	-
N#Cc1c(NC(=S)NC(=O)C2CCCC2)sc2c1CCCCC2	-	?	-54	?	?	-
COc1ccc(-c2cccc(NC(=O)c3cccs3)c2)nn1	-	?	-	?	?	-
Cc1cc(C)c2sc(N(Cc3cccnc3)C(=O)CCOc3ccccc3)nc2c1	.	18µM	.	.	?	.
Cc1nc(-c2cccc(S(=O)(=O)N3CC(C)CC(C)C3)c2)cs1 (centres undefined)	-	?	-	?	13µM	-
COc1cc(/C=C/C(=O)c2ccc(O)cc2)ccc1OCC#N	-	8.2µM	?	?	10µM	-

Bioassay records (PubChem)
